From the supplement of paper PMC11732987, “Enantioselective OTUD7B fragment discovery through chemoproteomics screening and high-throughput optimisation” (Communications Chemistry, 2025)

Legend:
Assay in all cases: log2 ratio of Biotin-Ahx-Ub-VS probe labelling (fragment/DMSO); higher = less target engagement (more negative = stronger competition), active = hit call of the paper (q ≤ 0.05, log2 ratio ≤ -1)
Details in all cases: compound concentration: 200 uM; treatment time: 3 h
USP19 = target: T1, USP19 (UniProt O94966)
T1 sequence (whole entry): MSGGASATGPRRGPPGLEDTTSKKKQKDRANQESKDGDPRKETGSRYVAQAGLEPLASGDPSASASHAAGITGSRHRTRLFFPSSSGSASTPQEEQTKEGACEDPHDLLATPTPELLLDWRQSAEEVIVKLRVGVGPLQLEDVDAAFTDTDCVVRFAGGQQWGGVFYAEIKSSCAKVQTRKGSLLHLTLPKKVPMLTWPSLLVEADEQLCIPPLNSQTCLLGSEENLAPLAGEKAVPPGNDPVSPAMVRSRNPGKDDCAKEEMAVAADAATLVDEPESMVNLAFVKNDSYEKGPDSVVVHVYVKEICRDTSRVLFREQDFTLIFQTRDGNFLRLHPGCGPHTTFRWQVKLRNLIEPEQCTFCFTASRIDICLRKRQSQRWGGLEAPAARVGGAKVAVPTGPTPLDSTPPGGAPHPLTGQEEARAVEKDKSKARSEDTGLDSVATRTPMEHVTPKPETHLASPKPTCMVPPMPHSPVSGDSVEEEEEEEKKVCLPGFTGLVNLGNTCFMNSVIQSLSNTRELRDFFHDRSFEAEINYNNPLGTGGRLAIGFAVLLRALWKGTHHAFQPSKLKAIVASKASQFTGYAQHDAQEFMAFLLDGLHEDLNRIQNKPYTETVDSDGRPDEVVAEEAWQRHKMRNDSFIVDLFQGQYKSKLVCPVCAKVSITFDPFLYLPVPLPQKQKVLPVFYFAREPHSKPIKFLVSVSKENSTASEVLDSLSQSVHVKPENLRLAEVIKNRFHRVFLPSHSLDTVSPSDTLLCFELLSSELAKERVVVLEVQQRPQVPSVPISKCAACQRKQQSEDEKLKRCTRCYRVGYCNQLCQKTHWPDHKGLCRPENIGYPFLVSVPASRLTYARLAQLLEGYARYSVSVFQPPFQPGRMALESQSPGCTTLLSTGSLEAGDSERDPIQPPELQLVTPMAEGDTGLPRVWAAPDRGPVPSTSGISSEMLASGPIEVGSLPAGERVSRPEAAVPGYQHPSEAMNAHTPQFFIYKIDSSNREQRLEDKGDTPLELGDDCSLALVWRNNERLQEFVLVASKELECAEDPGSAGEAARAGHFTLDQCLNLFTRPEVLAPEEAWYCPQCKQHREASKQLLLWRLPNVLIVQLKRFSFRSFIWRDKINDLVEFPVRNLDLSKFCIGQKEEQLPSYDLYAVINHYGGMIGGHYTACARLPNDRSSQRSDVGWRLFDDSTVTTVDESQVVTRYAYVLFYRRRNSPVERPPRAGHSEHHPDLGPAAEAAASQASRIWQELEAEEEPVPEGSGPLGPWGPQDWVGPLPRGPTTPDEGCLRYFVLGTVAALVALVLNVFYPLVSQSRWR
Outline: (§1)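 Triplicate samples of HEK293T lysate, 495 µg each, received fragment at 200 µM or vehicle for 3 h, followed by Biotin-Ahx-Ub-VS (0.5 µM final) for 1 h. After NeutrAvidin enrichment of labelled DUBs and LysC/trypsin digestion, peptides were run by diaPASEF LC-MS/MS. The values are average log2 fragment/vehicle ratios from global-median-normalised Spectronaut label-free quantities, tested by unpaired t-test on proteins having ≥2 unique peptides.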

USP24 = USP24 (UniProt Q9UPU5)
Chain of USP24 (Q9UPU5 whole entry): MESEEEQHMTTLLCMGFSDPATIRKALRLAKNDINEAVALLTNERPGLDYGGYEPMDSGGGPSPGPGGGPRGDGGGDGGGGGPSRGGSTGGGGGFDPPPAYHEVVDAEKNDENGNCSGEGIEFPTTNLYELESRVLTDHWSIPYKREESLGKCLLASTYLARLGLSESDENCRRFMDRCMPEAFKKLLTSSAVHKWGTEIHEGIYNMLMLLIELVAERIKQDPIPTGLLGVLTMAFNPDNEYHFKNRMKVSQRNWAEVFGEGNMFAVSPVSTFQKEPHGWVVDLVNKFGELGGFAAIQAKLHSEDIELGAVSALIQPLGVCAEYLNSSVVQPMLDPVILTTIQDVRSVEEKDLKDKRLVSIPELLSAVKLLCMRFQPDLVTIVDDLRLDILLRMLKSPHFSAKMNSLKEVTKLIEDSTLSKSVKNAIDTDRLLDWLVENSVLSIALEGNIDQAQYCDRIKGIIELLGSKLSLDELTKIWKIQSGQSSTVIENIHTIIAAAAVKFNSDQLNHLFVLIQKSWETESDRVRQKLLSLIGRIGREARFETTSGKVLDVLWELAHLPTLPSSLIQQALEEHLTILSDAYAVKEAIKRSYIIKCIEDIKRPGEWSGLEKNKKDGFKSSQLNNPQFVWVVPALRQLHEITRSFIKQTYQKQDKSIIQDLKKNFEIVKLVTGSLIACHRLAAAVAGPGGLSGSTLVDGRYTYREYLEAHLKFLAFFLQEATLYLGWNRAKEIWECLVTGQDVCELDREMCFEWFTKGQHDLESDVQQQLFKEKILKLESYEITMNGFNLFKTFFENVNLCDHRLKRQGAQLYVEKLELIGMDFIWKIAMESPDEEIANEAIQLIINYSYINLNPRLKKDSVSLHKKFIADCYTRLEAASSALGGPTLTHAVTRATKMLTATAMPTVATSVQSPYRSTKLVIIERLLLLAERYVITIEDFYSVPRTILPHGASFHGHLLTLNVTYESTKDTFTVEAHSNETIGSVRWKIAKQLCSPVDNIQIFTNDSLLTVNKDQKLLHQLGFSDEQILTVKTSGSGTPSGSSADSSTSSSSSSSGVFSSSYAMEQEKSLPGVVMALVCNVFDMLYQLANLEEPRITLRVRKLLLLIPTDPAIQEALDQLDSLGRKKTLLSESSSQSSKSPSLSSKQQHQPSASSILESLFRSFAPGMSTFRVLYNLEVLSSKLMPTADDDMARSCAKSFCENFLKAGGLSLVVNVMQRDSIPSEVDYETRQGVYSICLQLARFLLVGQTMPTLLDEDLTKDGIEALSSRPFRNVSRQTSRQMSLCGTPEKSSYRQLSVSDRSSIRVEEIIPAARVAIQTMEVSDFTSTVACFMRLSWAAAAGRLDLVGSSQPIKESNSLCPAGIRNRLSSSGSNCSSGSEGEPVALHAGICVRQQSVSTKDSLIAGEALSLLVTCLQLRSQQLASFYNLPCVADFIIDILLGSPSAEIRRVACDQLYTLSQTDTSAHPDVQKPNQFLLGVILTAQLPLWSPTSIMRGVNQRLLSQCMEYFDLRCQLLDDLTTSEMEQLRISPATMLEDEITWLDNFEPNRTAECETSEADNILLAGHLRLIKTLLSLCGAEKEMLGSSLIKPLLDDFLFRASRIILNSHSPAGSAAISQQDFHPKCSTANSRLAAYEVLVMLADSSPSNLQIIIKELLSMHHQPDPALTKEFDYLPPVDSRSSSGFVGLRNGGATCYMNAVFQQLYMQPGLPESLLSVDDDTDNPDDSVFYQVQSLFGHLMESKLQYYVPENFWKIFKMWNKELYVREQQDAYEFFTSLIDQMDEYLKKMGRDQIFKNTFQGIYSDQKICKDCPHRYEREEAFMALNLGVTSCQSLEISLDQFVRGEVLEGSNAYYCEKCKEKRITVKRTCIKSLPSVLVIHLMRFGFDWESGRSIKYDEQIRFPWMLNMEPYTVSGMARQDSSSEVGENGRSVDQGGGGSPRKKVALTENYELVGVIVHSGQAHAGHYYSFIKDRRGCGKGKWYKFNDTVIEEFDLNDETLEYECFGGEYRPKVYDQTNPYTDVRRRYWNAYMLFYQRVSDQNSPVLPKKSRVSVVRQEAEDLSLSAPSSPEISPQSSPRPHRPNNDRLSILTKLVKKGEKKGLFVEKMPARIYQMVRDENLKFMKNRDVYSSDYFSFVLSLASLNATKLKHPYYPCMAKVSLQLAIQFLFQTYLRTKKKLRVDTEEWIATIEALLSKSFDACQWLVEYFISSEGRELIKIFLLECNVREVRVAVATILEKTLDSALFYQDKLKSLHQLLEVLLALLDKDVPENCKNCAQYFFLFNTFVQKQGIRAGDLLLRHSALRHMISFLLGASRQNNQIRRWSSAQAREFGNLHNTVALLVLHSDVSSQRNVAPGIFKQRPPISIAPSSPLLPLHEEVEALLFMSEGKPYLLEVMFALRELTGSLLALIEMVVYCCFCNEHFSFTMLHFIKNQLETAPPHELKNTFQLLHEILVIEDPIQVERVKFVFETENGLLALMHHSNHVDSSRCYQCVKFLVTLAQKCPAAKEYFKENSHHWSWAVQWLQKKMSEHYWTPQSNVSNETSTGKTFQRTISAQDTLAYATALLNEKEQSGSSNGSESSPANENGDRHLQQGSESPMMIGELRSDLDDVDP
Outline: as §1

USP25 = target: T2, USP25 (UniProt Q9UHP3)
T2 sequence (whole entry): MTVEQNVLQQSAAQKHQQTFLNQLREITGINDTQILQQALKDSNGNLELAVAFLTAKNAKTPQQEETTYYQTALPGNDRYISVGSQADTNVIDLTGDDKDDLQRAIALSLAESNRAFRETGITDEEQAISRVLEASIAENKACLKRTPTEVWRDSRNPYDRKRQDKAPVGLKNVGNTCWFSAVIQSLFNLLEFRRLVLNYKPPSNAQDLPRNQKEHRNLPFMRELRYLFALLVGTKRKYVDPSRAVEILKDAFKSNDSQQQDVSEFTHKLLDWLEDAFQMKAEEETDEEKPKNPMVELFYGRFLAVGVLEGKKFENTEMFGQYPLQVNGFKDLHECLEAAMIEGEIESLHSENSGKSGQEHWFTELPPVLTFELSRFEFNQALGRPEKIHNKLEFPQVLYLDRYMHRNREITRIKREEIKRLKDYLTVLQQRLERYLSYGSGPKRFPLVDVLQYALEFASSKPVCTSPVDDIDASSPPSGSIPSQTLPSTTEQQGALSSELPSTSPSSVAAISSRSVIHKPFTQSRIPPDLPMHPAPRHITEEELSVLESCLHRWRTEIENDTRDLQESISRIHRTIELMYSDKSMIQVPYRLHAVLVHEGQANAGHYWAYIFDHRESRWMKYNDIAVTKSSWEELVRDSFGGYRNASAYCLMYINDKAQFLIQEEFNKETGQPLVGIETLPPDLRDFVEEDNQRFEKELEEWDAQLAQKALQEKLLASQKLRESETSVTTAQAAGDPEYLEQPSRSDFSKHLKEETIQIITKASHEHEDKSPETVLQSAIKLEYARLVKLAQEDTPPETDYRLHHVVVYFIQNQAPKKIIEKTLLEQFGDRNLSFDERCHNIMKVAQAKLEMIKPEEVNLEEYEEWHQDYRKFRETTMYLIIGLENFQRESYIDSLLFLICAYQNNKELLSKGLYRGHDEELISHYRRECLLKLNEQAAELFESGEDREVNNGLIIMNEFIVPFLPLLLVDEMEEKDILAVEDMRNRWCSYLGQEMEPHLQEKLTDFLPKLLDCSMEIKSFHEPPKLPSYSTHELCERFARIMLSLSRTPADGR
Outline: as §1

USP28 = target: T3, USP28 (UniProt Q96RU2)
T3 sequence (whole entry): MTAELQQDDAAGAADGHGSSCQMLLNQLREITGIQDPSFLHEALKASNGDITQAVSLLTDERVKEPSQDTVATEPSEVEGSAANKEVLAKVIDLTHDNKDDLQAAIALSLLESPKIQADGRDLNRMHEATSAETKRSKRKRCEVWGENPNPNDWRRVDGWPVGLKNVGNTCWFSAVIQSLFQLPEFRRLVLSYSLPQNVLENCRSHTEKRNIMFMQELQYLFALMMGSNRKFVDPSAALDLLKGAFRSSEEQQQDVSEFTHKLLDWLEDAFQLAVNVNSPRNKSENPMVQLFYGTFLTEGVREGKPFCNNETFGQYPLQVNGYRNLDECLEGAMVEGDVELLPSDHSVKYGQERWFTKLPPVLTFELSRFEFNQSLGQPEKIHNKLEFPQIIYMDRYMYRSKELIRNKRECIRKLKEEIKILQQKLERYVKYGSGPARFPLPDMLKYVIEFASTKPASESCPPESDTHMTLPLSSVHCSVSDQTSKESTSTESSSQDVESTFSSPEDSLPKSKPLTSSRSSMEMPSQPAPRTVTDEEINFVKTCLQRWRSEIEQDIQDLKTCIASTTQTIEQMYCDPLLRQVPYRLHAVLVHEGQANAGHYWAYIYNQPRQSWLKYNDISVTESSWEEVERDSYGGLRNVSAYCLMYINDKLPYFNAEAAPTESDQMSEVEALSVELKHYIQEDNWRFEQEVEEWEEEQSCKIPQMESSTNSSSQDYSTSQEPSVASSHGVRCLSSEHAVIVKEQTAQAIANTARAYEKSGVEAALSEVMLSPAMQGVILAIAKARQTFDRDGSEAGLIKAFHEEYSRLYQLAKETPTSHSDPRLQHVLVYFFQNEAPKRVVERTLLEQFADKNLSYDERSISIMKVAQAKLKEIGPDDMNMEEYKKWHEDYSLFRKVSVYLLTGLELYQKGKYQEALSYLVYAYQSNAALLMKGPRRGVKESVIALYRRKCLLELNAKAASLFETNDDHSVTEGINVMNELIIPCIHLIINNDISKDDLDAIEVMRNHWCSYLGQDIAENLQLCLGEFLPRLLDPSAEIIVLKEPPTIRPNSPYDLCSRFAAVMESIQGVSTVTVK
Outline: as §1

Measured: log2 ratio of Biotin-Ahx-Ub-VS probe labelling

O=C(CCl)NC1CCS(=O)(=O)c2ccccc21 (centres undefined)
inactive: USP19 -0.237 | USP24 -0.183 | USP25 -0.461 | USP28 -0.943
